# Only some compounds are listed: those with a hit (about 3% of all), similar ones and a draw of the others.
# Nrf2 inh: inhibitors of Nrf2 signaling; AID 504444; A549 ARE-Fluc reporter, luciferase luminescence, 18-24 h; 360,000 tested, 2.1% active; Potency, µM (titrated, usually from 46 µM), for the others: at the top dose activity change, negative = inhibition, actives largely listed as inhibitors; further: on the % scale 0 is the no-effect control and ±100 the full control effect; nearly all actives have a fitted effect of over 60% in size
#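 In this cell-based qHTS, ARE-driven firefly luciferase in A549 cells reports Nrf2 activity; the luminescent signal after BugLite lysis is the measured value, with a prior CellTiter-Fluor read for cell health.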
# GALK inh: inhibitors of human galactokinase. Purified GALK, Kinase-Glo residual ATP luminescence. Potency, µM (series often up to 57.5 µM), inactives show at the top dose activity change, negative = inhibition, hits mostly inhibitors. 270,000 tested, 0.007% active; further: on the % scale 0 is the no-effect control and ±100 the full control effect
#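 Quantitative HTS: GALK 5 nM, ATP 35 uM, galactose 100 uM, 1 h room temperature, then luciferase-based ATP detection.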
# Nrf2 ARE act: activators of Nrf2 (ARE) signaling; Potency, µM (doses to about 46.1 µM), for inactives: at the top dose activation, actives largely listed as activators; AID 624171; AREc32 ARE-luciferase reporter (MCF7-derived line), luminescence, 24 h; 410,000 tested, 0.31% active; further: % of control where 0% means no effect; nearly all actives have a fitted effect of over 65% in size
#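 Luminescent ARE reporter assay in AREc32_Fluc cells: overnight plating at 37 deg C, 24 hr compound incubation, Steady-Glo added, 30 min RT before reading.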
# rTrxR1 inhibitor: rat TrxR1 inhibition. recombinant rTrxR1, NADPH fluorescence consumption, selenite substrate. AID 588453. 390,000 tested, 1% active. O89049. Potency, µM (top dose mostly 114 µM), inactives show at the highest dose activity change, negative = inhibition, most hits filed as inhibitors; further: on the % scale 0 is the no-effect control and ±100 the full control effect; nearly all actives have a fitted effect of over 65% in size
# Target sequence (O89049 whole entry, looked up): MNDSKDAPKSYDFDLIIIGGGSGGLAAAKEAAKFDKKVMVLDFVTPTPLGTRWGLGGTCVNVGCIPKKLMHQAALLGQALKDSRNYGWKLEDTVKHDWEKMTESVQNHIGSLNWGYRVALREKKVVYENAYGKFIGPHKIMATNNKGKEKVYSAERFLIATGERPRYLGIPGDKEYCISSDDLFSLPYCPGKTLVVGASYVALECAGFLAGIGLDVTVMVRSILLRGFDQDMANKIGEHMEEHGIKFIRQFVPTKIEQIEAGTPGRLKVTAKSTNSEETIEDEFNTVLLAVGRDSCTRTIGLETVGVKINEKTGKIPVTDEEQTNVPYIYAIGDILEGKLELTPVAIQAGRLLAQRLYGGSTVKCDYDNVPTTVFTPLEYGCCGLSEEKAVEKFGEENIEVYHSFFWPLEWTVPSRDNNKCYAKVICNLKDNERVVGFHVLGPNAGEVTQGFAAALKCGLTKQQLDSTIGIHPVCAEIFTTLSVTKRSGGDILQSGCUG
#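 Rat TrxR1 (90 nM in the dispensed reagent) was pre-reduced with 400 uM NADPH for 5 min at room temperature, then incubated with compound for 15 min. After 400 uM selenite was added, NADPH fluorescence (Ex 340/Em 450 nm) was followed for 8 min.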
# TrxR1 substrate: is turned over as a substrate by rat TrxR1; O89049; purified TrxR1 substrate turnover, NADPH consumption readout; Potency, µM (top dose mostly 114 µM), for inactives: top-dose activity change, negative = substrate turnover; 390,000 tested, 0.01% active; further: on the % scale 0 is the no-effect control and ±100 the full control effect; nearly all actives have a fitted effect of over 50% in size
#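 Rat TrxR1, dispensed at 90 nM, was prereduced with 400 uM NADPH (final) for 5 min at ~22 deg C, then incubated with compound 15 min before 400 uM selenite. A first-read NADPH fluorescence drop versus no-compound background flagged substrates.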
# A549 tox: kills or reduces viability of A549 cells in Nrf2 counter-screen. AID 504648. A549 ARE-Fluc cells, CellTiter-Fluor viability, 18-24 h. 390,000 tested, 0.16% active. Potency, µM (doses to about 46 µM), for inactives: at the top dose activity change, negative = cytotoxicity, most hits filed as inhibitors; further: on the % scale 0 is the no-effect control and ±100 the full control effect
#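 A549 ARE-Fluc cells in 5% FBS OPTI-MEM, 5000 cells/well, rested 2 h then exposed to compounds in concentration-response for 18-24 h at 37 °C. Viability by CellTiter-Fluor fluorescence (Ex 405/Em 525) after 30 min; luciferase luminescence (BugLite, 15 min, RT) read afterwards.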
# * = called active by the depositor; ? = inconclusive; . = no result shown; [ ] = dose if it differs, or a comment. The call rests on the fitted dose curve; in most records, active means well fitted curve in the direction sought with a large enough effect; inconclusive means small, poorly fitted or top-dose-only effect, or another doubt; inactive means no such curve, though single readings can be large; an effect the other way counts as inactive or inconclusive. Potency means the concentration at half of the fitted maximal effect.
SMILES,Nrf2 inh,GALK inh,Nrf2 ARE act,rTrxR1 inhibitor,TrxR1 substrate,A549 tox
COC1=CC(=O)c2c(ccc3ncnc(N)c23)C1=O,4.61µM*,.,-3.4%,?,79.4µM*,7.31µM*
O=C(NNc1nc(-c2ccc(F)cc2)cs1)c1ccccc1,14.6µM*,5.6%,-0.7%,37.8%[57.1 µM],8.3%[57.1 µM],?
CC1CCCN(c2ncnc3c2cnn3-c2ccc(F)cc2)C1 (configuration not stated),.,.,-1.1%,0.1%[57.1 µM],-3.5%[57.1 µM],22.9%
Oc1cccc2ccc(/C=C/c3c(F)cccc3Cl)nc12,29.9%,7.8%,1µM*,-2.7%,-1.4%,0.7%
CCc1cccc(NS(=O)(=O)c2ccc3c(c2)CC(C)N3C(=O)C2CC2)c1 (configuration not stated),11.6µM*,.,-0.2%,25.2%,-3.0%,-21.2%
COc1cccc(Nc2nc(N)nc(CCl)n2)c1,-4.8%,-2.6%,12.6µM*,-13.0%[57.1 µM],4.3%,-8.7%
CCOC(=O)c1cccc(NC(=O)c2ccc(NC(=O)C3CCCO3)cc2)c1 (configuration not stated),11.6µM*,-0.4%,0.5%,11.6%,-0.4%,-28.9%
COc1ccc(-c2cc(C)no2)cc1S(=O)(=O)N1CCN(c2ccccn2)CC1,18.4µM*,1.4%,-0.5%,8.1%,-5.0%,-5.5%
CC(C)(C)OC(=O)Cc1nnc(C(C(=O)OCc2ccccc2)c2ccccc2)o1 (configuration not stated),13.3%,.,.,.,.,-0.2%
CCN1CCN(C(=O)c2ccc3c(c2)N(Cc2cccc(Cl)c2)C(=O)c2ccccc2S3=O)CC1 (configuration not stated),.,.,0.2%,15.4%[57.1 µM],-0.7%[57.1 µM],6.7%
COc1cc(OC)cc(-c2nnc3n2N=C(c2ccc(OC)cc2OC)CS3)c1,?,.,.,.,.,-14.9%
O=C(Nc1ccc(N2CCCCCC2)cc1)c1cccc(S(=O)(=O)N2CCOCC2)c1,16.4µM*,.,0.2%,-0.3%,-5.0%,-3.1%
CCOC(=O)N1CCN(C(=O)c2ccc3c(c2)N(Cc2cccc(Cl)c2)C(=O)c2ccccc2S3=O)CC1 (configuration not stated),20.6µM*,4.0%,0.3%,-3.4%,-12.7%,?
COc1cccc(NS(=O)(=O)c2ccc3c(c2)CCN3C(C)=O)c1,10.3µM*,-1.4%,3.8%,10.1%[57.1 µM],11.2%,-6.2%
Cc1cc2c(NC3CCCCC3)ncnc2s1,11.6µM*,0.1%,3.2%,2.1%[57.1 µM],-6.3%,-12.4%
COC(=O)c1ccccc1NC(=O)Cn1c(=O)n(CCCCC(=O)NCc2ccc3c(c2)OCO3)c(=O)c2ccccc21,-1.3%,.,-0.5%,13.6%,1.1%,-1.0%
COc1cc(OC)c(NC(=O)CCc2c(C)nc3ncnn3c2C)cc1Cl,7.4%,.,-1.1%,16.1%,1.8%,-14.6%
CCOc1ccc2[nH]c3c(N4CCc5ccccc5C4)ncnc3c2c1,?,-2.9%,0.3%,6.6%[57.1 µM],11.3%[57.1 µM],-26.0%
Cc1cccc(Nc2nc(N)nc(CCl)n2)c1C,10.3µM*,0.4%,18.7%,-3.5%[57.1 µM],1.6%[57.1 µM],?
CCCN=C1N/C(=C\c2ccco2)C(=O)N1c1ccccc1,7.2%,-5.1%,22.5%,-36.1%,-13.6%,-28.6%
CCCOc1ccc(CN(C(=O)c2cc(=O)c3ccc(C)cc3o2)C2CCS(=O)(=O)C2)cc1 (configuration not stated),-7.4%,.,5.2%,2.8%,-6.2%,-14.0%
Cc1ccc2c(Cl)cc(Cl)c(OCC(=O)Nc3cc(S(=O)(=O)N(C)C)ccc3C)c2n1,14.6µM*,-3.0%,3.2%,5.3%,8.9%,-18.1%
Cc1ccc(S(=O)(=O)NCC(Nc2cccc(Cl)c2)c2ccccc2)cc1 (configuration not stated),?,.,-2.5%,4.0%,-9.8%,2.6%
O=C1C(=O)N(c2ccccn2)C(c2ccc(Br)cc2)/C1=C(/O)c1ccc(Br)cc1 (configuration not stated),?,-4.8%,3.4%,2.7%,-4.2%,-7.0%
Cc1cccn2c(=O)c3cc(C(=O)N(Cc4ccccc4)C(C)C)sc3nc12,?,.,1.0%,34.7%,66.4%,3.0%

# Compound activity from PubChem BioAssay.
